Whole data set: some 39,000 sequences, median “fluorescence intensity (a.u.)” near 4,300, cut for the highest 2% near 39,000. The entries come from a sample that favours the highest values as a whole.
These sequences were tested against T1, OsSMF1 (Oryza sativa, UniProt Q6ZLB0 1-436) (assay: protein-binding microarray (RPBM); PBS, 2% BSA, 51.3 ng/ul salmon testes DNA, 50 uM zinc acetate, 200 nM TF, 25 C, 1 h; high values mean tight binding). Details: protein: recombinant; tags: N-terminal polyhistidine and DsRed monomer fusion (pET32a); chain copies: 2; label: CyDye5-dUTP incorporated in the synthesized complementary strand; 3' TTTTT single-stranded linker to array surface; dsDNA, one strand shown.
T1 sequence: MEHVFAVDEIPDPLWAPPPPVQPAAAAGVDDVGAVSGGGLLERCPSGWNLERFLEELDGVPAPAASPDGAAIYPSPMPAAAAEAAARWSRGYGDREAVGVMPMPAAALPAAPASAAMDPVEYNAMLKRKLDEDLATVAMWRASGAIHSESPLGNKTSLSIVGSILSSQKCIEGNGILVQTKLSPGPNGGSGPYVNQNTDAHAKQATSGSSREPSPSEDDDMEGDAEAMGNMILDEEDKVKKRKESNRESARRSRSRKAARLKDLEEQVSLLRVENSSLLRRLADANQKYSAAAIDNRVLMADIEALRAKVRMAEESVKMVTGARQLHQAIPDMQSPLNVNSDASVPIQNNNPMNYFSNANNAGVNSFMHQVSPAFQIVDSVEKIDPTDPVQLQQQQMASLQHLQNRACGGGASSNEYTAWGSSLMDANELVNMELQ
Summary of the method: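 An Axon 4000B scanner gave the binding signal as per-feature fluorescence intensity in arbitrary units. This followed washing of a custom Agilent array that had been incubated for 1 h at 25 °C with 200 nM protein in PBS, 2% BSA, salmon testes DNA and 50 µM zinc acetate. The proteins were transcription factors fused at the N-terminus to polyhistidine and DsRed, expressed in E. coli BL21-CodonPlus and purified on Ni–NTA.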

| Sequence | binding signal |
| --- | --- |
| CATCAGATGCGCCCATCGCTTGAAGGAGAGACGCCGAGACCGGAGTCACCTAGTGCAG | 27300 fluorescence intensity (a.u.) |
| GTTGGTGGTGGAGCGGGAGGAGGTGCCGGTGGAGGCGGTGCGGAGTCACCTAGTGCAG | 53000 fluorescence intensity (a.u.) |
| GAATAGTAACAATTAGTTTTGTGAATTTTGTGAAATACGCCGGAGTCACCTAGTGCAG | 52300 fluorescence intensity (a.u.) |
| GCCAAGCCAAACCAATCCAAGCCAAGCCAAATGAATGATTCGGAGTCACCTAGTGCAG | 3150 fluorescence intensity (a.u.) |
| CGTGGCACTTAGCGATGAGTGCTGTCGTCAGTAGCAATCCCGGAGTCACCTAGTGCAG | 4620 fluorescence intensity (a.u.) |
| GTTGGAGATGCTCTGAGAAACGCATATGTGGATGGTCTTACGGAGTCACCTAGTGCAG | 48100 fluorescence intensity (a.u.) |
| TTTTCATTTTAGTGCCACGTAAGCACCACATCGATGCCACCGGAGTCACCTAGTGCAG | 41200 fluorescence intensity (a.u.) |
| TCGGCGGTCGTGGAGGTGGTGGCAGGCGGTCGTGGCGGAGCGGAGTCACCTAGTGCAG | 3990 fluorescence intensity (a.u.) |
| GTAATAATAGATTATATTCAATTAATTAATTATTTATTATCGGAGTCACCTAGTGCAG | 17400 fluorescence intensity (a.u.) |
| TGACCTAGCTAGCTACCTTTTCCCTCTTCCATCACATATACGGAGTCACCTAGTGCAG | 3800 fluorescence intensity (a.u.) |
| TTTTGGATGCAGCATATGGTTGTCCCGATGCAAAATCCTCCGGAGTCACCTAGTGCAG | 4530 fluorescence intensity (a.u.) |
| CGCGGCAGATCCGCTGGTTGTGGCGGCGTCAGCGGTAGCCCGGAGTCACCTAGTGCAG | 4030 fluorescence intensity (a.u.) |
| CCATGTAAGTGCCACGTCAACGCCACGTGGATCGAAGACTCGGAGTCACCTAGTGCAG | 55500 fluorescence intensity (a.u.) |
| ACTTCACCAGTTCACCACCGTGGCACTCCCTGGGACTGAACGGAGTCACCTAGTGCAG | 3640 fluorescence intensity (a.u.) |
| ACTCCCCTCCCCGCCACGTCGCCATTCTTCCCGCTCCTGACGGAGTCACCTAGTGCAG | 11800 fluorescence intensity (a.u.) |
| GCCGCCGCTGTCGCCATCCACGCTCCGAGCGCCACTGCCACGGAGTCACCTAGTGCAG | 3490 fluorescence intensity (a.u.) |
| GGGCTCATCTTCACCGTTGTCATTCAGTTATTCACATAAGCGGAGTCACCTAGTGCAG | 3360 fluorescence intensity (a.u.) |
| ACCACACCATCGAACATGGTGTAGCTCACGGTAGTCCCAACGGAGTCACCTAGTGCAG | 41000 fluorescence intensity (a.u.) |
| CAAATATATTATCAAAATATATTCAATGCTAAATTTAATGCGGAGTCACCTAGTGCAG | 5300 fluorescence intensity (a.u.) |

| Sequence | binding signal |
| --- | --- |
| GGAATAAATTATTTATCATTGGACCTACATGTCATGGACACGGAGTCACCTAGTGCAG | 3950 fluorescence intensity (a.u.) |
| AGCTAGCTAGCTAACTAGTAAGGAGGTACACGTAGGTAGCCGGAGTCACCTAGTGCAG | 6960 fluorescence intensity (a.u.) |
| GACATCTGGAGGCGTCATGCAAGATGTCACATCCATAGAACGGAGTCACCTAGTGCAG | 3940 fluorescence intensity (a.u.) |
| TGACTGCTGGCTCACATCCAGTCATTGGCTTAGCTAGCTGCGGAGTCACCTAGTGCAG | 4160 fluorescence intensity (a.u.) |
| AACCATAATGTTTGTGACACATTAAGGGCCTGTTCACTTTCGGAGTCACCTAGTGCAG | 3660 fluorescence intensity (a.u.) |
| GTATATGCGTCATGTGCGTCTTCCCTGTCACGAGTGCGTGCGGAGTCACCTAGTGCAG | 7200 fluorescence intensity (a.u.) |
| CATCCATCCGGTCAAAGCAGCCGGCCACGTGGCGTGTCCCCGGAGTCACCTAGTGCAG | 28100 fluorescence intensity (a.u.) |
| ATGAATGACCCTGCGACAACAAACCACATCATATCATGCGCGGAGTCACCTAGTGCAG | 3740 fluorescence intensity (a.u.) |
| GTGTAGTTACCTTCTCGTAGGTGTCATCGAGGATGATGGCCGGAGTCACCTAGTGCAG | 3910 fluorescence intensity (a.u.) |
| GCTGCCAGCGCCGCCGCCACCTGTGTCGGCACGCGAGCGCCGGAGTCACCTAGTGCAG | 3350 fluorescence intensity (a.u.) |
| TGCATAAGTGTCCGTACCAGTACGGTCAGAGTGACATATGCGGAGTCACCTAGTGCAG | 3770 fluorescence intensity (a.u.) |
| CTAAATCCTCGGGTCCACATGTCATACTCAGCCTCTTTACCGGAGTCACCTAGTGCAG | 5460 fluorescence intensity (a.u.) |
| AGATCGACACGTTAGTCTACACACCTATGCGTGCCTATGCCGGAGTCACCTAGTGCAG | 3580 fluorescence intensity (a.u.) |
| CCAGTTAGGCCCACGAGTAGGTGGAACGACCACCTCACGGCGGAGTCACCTAGTGCAG | 3710 fluorescence intensity (a.u.) |
| AACAAATATCGTTCCTCGGTGTCGTCATCGTGTTTGGATCCGGAGTCACCTAGTGCAG | 6670 fluorescence intensity (a.u.) |
| GCGCCGCTCCGTGTCCCTCCCAATCCGAACCGTTTCGCGCCGGAGTCACCTAGTGCAG | 3500 fluorescence intensity (a.u.) |
| AAGCTTACAACATGTTCTATAATTTATTTAATTCTACAAACGGAGTCACCTAGTGCAG | 45700 fluorescence intensity (a.u.) |
| TCAAATTGAAAGTTTCCAAAATTTTCAAATCTGGACTTGACGGAGTCACCTAGTGCAG | 43500 fluorescence intensity (a.u.) |
| CTGTATTCATTAGGGTGGGACTGTATACTATAGTTATTATCGGAGTCACCTAGTGCAG | 3190 fluorescence intensity (a.u.) |

| Sequence | binding signal |
| --- | --- |
| GCAATCTCATGATTCATGCAGCTTTGTAGCAATGTGTGCTCGGAGTCACCTAGTGCAG | 3140 fluorescence intensity (a.u.) |
| TTAGCCCTTCCTCTCCTGCTTCCGCCCTTCCATGGCAATGCGGAGTCACCTAGTGCAG | 46700 fluorescence intensity (a.u.) |
| CTTCAGGGTCTAGTCTTTTCAAACCATCGGAGTTATCGTCCGGAGTCACCTAGTGCAG | 3530 fluorescence intensity (a.u.) |
| AACGTCGGTTCCCAAACATTTGTTTTCCTTACCAATCGGGCGGAGTCACCTAGTGCAG | 3490 fluorescence intensity (a.u.) |
| TCCCGCAGGAGTTCCACCCACGTGTCATAAACCATTACAGCGGAGTCACCTAGTGCAG | 12800 fluorescence intensity (a.u.) |
| AGCGGCGTCGTCTCGGCGGTGGCCGGTGCCACGGCGGCGGCGGAGTCACCTAGTGCAG | 6200 fluorescence intensity (a.u.) |
| ATCAACAACTGTATTTAAAATGGGACGAATAGAGTAAATGCGGAGTCACCTAGTGCAG | 20200 fluorescence intensity (a.u.) |
| GTCAAAACCGCCACGTAGACGCCACGTCATCGAAACCGCCCGGAGTCACCTAGTGCAG | 40400 fluorescence intensity (a.u.) |
| TGTGACACATGTTACACATAATTATTATGTGAGTGGTAAACGGAGTCACCTAGTGCAG | 4020 fluorescence intensity (a.u.) |
| CACATTGAGTCAGCTGCCACGTCGGATAAAACCGGAGTCACGGAGTCACCTAGTGCAG | 15000 fluorescence intensity (a.u.) |
| CCGTCGTGCTGGGTGTGGCGCCGGAGAAGAAGGCGCAGCACGGAGTCACCTAGTGCAG | 41700 fluorescence intensity (a.u.) |
| GCAGAGGCGGCGAGGCTCGGCTTCTTCTCGAACGGCGCCGCGGAGTCACCTAGTGCAG | 27600 fluorescence intensity (a.u.) |
| ATTGTTTAGTATTGCGTTATGTTATGTTACTTTTGATACACGGAGTCACCTAGTGCAG | 14400 fluorescence intensity (a.u.) |
| AGTAGTAGGGCGCGACACGCGTGTACGTTGCGATAGATGTCGGAGTCACCTAGTGCAG | 3330 fluorescence intensity (a.u.) |
| ACGGCTTCCTTACGTGGCACACGTAAGCCGTTGCTTGCTTCGGAGTCACCTAGTGCAG | 35100 fluorescence intensity (a.u.) |
| GAAAACTAGTCCAAAATGAGTCTTTGCTTCAATGCAAACGCGGAGTCACCTAGTGCAG | 39000 fluorescence intensity (a.u.) |
| TGTTGTGCTGGTTGGTTCCAGATCTAACAGTGACAGTGCGCGGAGTCACCTAGTGCAG | 4380 fluorescence intensity (a.u.) |
| AATGTTTGTAGCACGGGAGGCATACCACATACATACATTGCGGAGTCACCTAGTGCAG | 3640 fluorescence intensity (a.u.) |

Source: PMC7819943, “Rice protein-binding microarrays: a tool to detect cis-acting elements near promoter regions in rice”
